Rows were chosen to be rich in hits. Some 4.1% of all compounds tested hit in one or more screens of this group.
ssDAF-12 act: S. stercoralis DAF-12 activation, primary screen; HEK293 ssDAF-12/GRIP1 lit1-tk-luc reporter, luminescence; % of 3 µM dafachronic acid response; activation, % at 6.8 µM; 370,000 tested, 1% active; AID 652126;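 active means activation above the mean over all tested compounds plus 3 SD, cut at about 0.9% in these data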
hgDAF12 agonist: activates the H. glycines DAF-12 receptor ligand-binding domain; HEK293 GAL4-hgDAF12 UAS-luciferase reporter, agonist luminescence; normalized to butyrate control; activation, % at 6.8 µM; 370,000 tested, 1.8% active;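 active means activation above a cutoff set at the mean of all screened compounds plus 3 SD, cut at about 10% in these data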
DAX1 inh-1: DAX1 (NR0B1) inhibition, primary screen; HEK293T StAR-luciferase reporter, SF-1/DAX-1 repression relief; inhibition, % at 6.8 µM; 370,000 tested, 1.1% active;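 active means inhibition above the mean over all tested compounds plus 3 SD, cut at about 3.6% in these data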;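 further: higher inhibition means more luminescence from relief of DAX-1 repression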
hcDAF-12 act: activates DAF-12 receptor from parasite H. contortus | AID 652067 | 370,000 tested, 1.4% active | HEK293 hcDAF-12 lit1-tk-luc reporter, luminescence; 0% DMSO, 100% Δ7-dafachronic acid | activation, % at 6.8 µM;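 active means activation above the mean of all tested compounds plus 3 SD, cut at about 5.5% in these data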
DAX1 inh-2: NR0B1 (DAX1) inhibition; inhibition, % at 6.75 µM; 340,000 tested, 0.99% active; HEK293 Gal4-DAX1 luciferase reporter, luminescence;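 active means inhibition above the mean over all tested compounds plus 3 SD, cut at about 4.2% in these data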;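 further: inhibition shows as a rise in luminescence from relieved DAX1 repression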
Target sequence (P51843 207-470 limits assumed): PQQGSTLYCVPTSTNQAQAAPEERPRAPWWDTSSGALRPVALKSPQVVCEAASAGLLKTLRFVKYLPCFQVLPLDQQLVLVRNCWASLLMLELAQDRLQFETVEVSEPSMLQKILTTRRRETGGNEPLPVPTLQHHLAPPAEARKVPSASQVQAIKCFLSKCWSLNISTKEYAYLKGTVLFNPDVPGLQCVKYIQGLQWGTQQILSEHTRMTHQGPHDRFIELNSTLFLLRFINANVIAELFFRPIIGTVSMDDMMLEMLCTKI
Hits are given with their value.

What do the screens show for `Cc1c(C(=O)NCC2CCCO2)oc2ccc(Br)cc12` (centres undefined)?
ssDAF-12 act: inactive; hgDAF12 agonist: inactive; DAX1 inh-1: 3.8; hcDAF-12 act: inactive; DAX1 inh-2: inactive

What do the screens show for `O=C(Nc1ncc(Cc2ccccc2Cl)s1)C1CCCO1` (centres undefined)?
ssDAF-12 act: inactive; hgDAF12 agonist: 12; DAX1 inh-1: inactive; hcDAF-12 act: inactive; DAX1 inh-2: inactive

How did Cc1cccc(NC(=O)[C@H](NC(=O)[C@@H]2Cc3ccccc3CN2)c2ccccc2)c1 do in these assays?
ssDAF-12 act: inactive; hgDAF12 agonist: inactive; DAX1 inh-1: inactive; hcDAF-12 act: inactive; DAX1 inh-2: inactive

How did COc1cccc(NC(=S)N2CCN(c3ccc([N+](=O)[O-])cc3)CC2)c1 do in these assays?
ssDAF-12 act: 1.1; hgDAF12 agonist: inactive; DAX1 inh-1: inactive; hcDAF-12 act: inactive; DAX1 inh-2: inactive

Results for Cc1cnc(NC(=O)c2ccc(OCC3CCCO3)cc2)s1 (centres undefined) ?
ssDAF-12 act: inactive; hgDAF12 agonist: inactive; DAX1 inh-1: inactive; hcDAF-12 act: inactive; DAX1 inh-2: inactive

How did O=c1c2sc(-c3ccccc3)cc2nc2n1CCCCC2 do in these assays?
ssDAF-12 act: inactive; hgDAF12 agonist: 12; DAX1 inh-1: inactive; hcDAF-12 act: inactive; DAX1 inh-2: 5.0

What do the screens show for `O=C(NCCc1ccccc1)c1oc2ccccc2c1COc1ccccc1`?
ssDAF-12 act: inactive; hgDAF12 agonist: inactive; DAX1 inh-1: inactive; hcDAF-12 act: inactive; DAX1 inh-2: inactive

How did C[C@@H]1ON(C)[C@H]2C[C@H]3c4[nH]c5cccc(Br)c5c4CCN3C(=O)[C@@H]12 do in these assays?
ssDAF-12 act: inactive; hgDAF12 agonist: inactive; DAX1 inh-1: inactive; hcDAF-12 act: inactive

What do the screens show for `CCC[C@H]1[C@@H](NC(=O)c2ccc(OC)cc2)CC[C@@]23CCCN2C(=O)CCC[C@@H]13`?
ssDAF-12 act: inactive; hgDAF12 agonist: inactive; hcDAF-12 act: inactive

What do the screens show for `CC(C)(C)C(=O)OC12CCCN(C1)/C(=C/c1cccnc1)C2` (centres undefined)?
ssDAF-12 act: inactive; hgDAF12 agonist: inactive; DAX1 inh-1: inactive; hcDAF-12 act: inactive

What do the screens show for `CCOc1ccc(OCC)c(NC(=O)CCSCCc2ccccn2)c1`?
ssDAF-12 act: inactive; hgDAF12 agonist: inactive; DAX1 inh-1: inactive; hcDAF-12 act: inactive; DAX1 inh-2: 4.3

What do the screens show for `COC(=O)C1=CN(c2ccc(C(C)(C)C)cc2)C(N)=C(C#N)C1c1ccccc1F` (centres undefined)?
ssDAF-12 act: inactive; hgDAF12 agonist: inactive; DAX1 inh-1: inactive; hcDAF-12 act: inactive

How did COC(=O)c1ccc(COc2ccccc2/C=C(\C#N)C(=O)Nc2ccc(C)cc2)cc1 do in these assays?
ssDAF-12 act: inactive; hgDAF12 agonist: 11; DAX1 inh-1: 3.9; hcDAF-12 act: inactive; DAX1 inh-2: inactive

How did CC(C)N(C[C@@H]1CSCCS(=O)(=O)N1)C1CCCCC1 do in these assays?
ssDAF-12 act: inactive; hgDAF12 agonist: inactive; DAX1 inh-1: inactive; hcDAF-12 act: inactive

Results for CCOC(=O)c1sc(=NC(=O)c2cccc(C)c2)n(C)c1C ?
ssDAF-12 act: inactive; hgDAF12 agonist: inactive; DAX1 inh-1: 3.8; hcDAF-12 act: inactive; DAX1 inh-2: inactive

How did O=C1CCN(C(=O)CSc2ccc(Cl)cc2)N1 do in these assays?
ssDAF-12 act: inactive; hgDAF12 agonist: inactive; DAX1 inh-1: inactive; hcDAF-12 act: inactive; DAX1 inh-2: 5.8

How did Cc1c(O)ccc(C(=O)COc2ccc(F)cc2)c1O do in these assays?
ssDAF-12 act: inactive; hgDAF12 agonist: 12; DAX1 inh-1: inactive; hcDAF-12 act: inactive; DAX1 inh-2: inactive

Results for CCOC(=O)N1CCN(CC(O)COc2ccc(-c3ccccc3)cc2)CC1 (centres undefined) ?
ssDAF-12 act: inactive; hgDAF12 agonist: inactive; DAX1 inh-1: inactive; hcDAF-12 act: inactive; DAX1 inh-2: inactive

What do the screens show for `N#Cc1ccc(NCCCN2CCC(C(O)(c3ccccc3)c3ccccc3)CC2)cc1`?
ssDAF-12 act: inactive; hgDAF12 agonist: inactive; DAX1 inh-1: inactive; hcDAF-12 act: inactive

What do the screens show for `Cc1ccc(-c2csc(NC(=O)CSc3nc4ccccc4c(=O)n3CCCN(C)C)n2)cc1`?
ssDAF-12 act: inactive; hgDAF12 agonist: 13; DAX1 inh-1: inactive; hcDAF-12 act: inactive; DAX1 inh-2: inactive

How did O=C(CSc1nnc(C2COc3ccccc3O2)o1)NC1CCCCC1 (centres undefined) do in these assays?
ssDAF-12 act: inactive; hgDAF12 agonist: inactive; DAX1 inh-1: inactive; hcDAF-12 act: inactive; DAX1 inh-2: inactive
